The whole screen tested about 7,700 compounds, of which about 15 (0.2%) were called active. Another 6% or so got no clear call; they are omitted.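 The calls were made as follows: active = more than half of replicate wells with inhibition above about 18% (limit read from the data, passing the limit was not always enough); inconclusive = exactly half of replicate wells above that limit; inactive = fewer than half of replicates above it.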 Many of the other results were omitted from the sample, so actives are more common in it than they were.
Molecular target: Regulator of chromosome condensation (Homo sapiens) + GTP-binding nuclear protein Ran (Homo sapiens) + Importin subunit beta-1 (Homo sapiens) (UniProt P18754+P62826+Q14974)
Assay: RanGTP/importin-beta interaction disruptors – biochemical, CFP-Ran/YFP-importin-beta FRET, RCC1, cell-free, primary screen (AID 434961);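 also: 0% = DMSO wells and 100% inhibition = RanGDP control wells on each plate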
Conditions: hits give high values, concentration not given here

| SMILES | inhibition |
| --- | --- |
| C[C@H](CO)N1C[C@H](C)[C@H](CN(C)Cc2ccc3c(c2)OCO3)Oc2c(NC(=O)c3ccncc3)cccc2C1=O | -1.01% (inactive) |
| C[C@@H]1CCCCO[C@H](CN(C)C)[C@H](C)CN([C@H](C)CO)C(=O)c2cc(NC(=O)Nc3ccc4c(c3)OCO4)ccc2O1 | 7.53% (inactive) |
| C[C@@H]1CN([C@@H](C)CO)C(=O)c2cc(NS(=O)(=O)c3cccs3)ccc2O[C@@H](C)CCCCO[C@@H]1CN(C)C | -3.73% (inactive) |
| C[C@@H]1CN([C@@H](C)CO)C(=O)c2cccc(NC(=O)c3ccncc3)c2O[C@H]1CN(C)S(=O)(=O)c1cccs1 | 0.118% (inactive) |
| C[C@@H]1CN([C@H](C)CO)C(=O)c2cccc(NS(=O)(=O)c3ccc(Cl)cc3)c2O[C@@H]1CN(C)C | -2.17% (inactive) |
| C[C@H]1CCCCO[C@@H](CN(C)Cc2ccncc2)[C@@H](C)CN([C@@H](C)CO)C(=O)c2cc(N(C)C)ccc2O1 | 1.7% (inactive) |
| C[C@H]1CN([C@@H](C)CO)C(=O)c2cccc(NS(=O)(=O)c3cn(C)cn3)c2O[C@@H]1CN(C)CC1CC1 | -0.875% (inactive) |
| C[C@H](CO)N1C[C@H](C)[C@@H](CN(C)C(=O)Nc2ccc(F)cc2)Oc2c(NS(=O)(=O)c3ccc(Cl)cc3)cccc2C1=O | 2.75% (inactive) |
| C[C@@H]1CCCCO[C@@H](CN(C)C(=O)C2CCCCC2)[C@@H](C)CN([C@@H](C)CO)C(=O)c2cc(NS(C)(=O)=O)ccc2O1 | -4.64% (inactive) |
| C[C@@H]1CN([C@H](C)CO)C(=O)Cc2cc(N(C)C)ccc2O[C@H]1CN(C)Cc1ccc(C(F)(F)F)cc1 | -0.721% (inactive) |
| C[C@H](CO)N1C[C@H](C)[C@H](CN(C)C)Oc2ccc(NS(C)(=O)=O)cc2C1=O | 4.53% (inactive) |
| Cc1noc(C)c1NC(=O)N(C)C[C@@H]1Oc2ccc(NC(=O)Nc3cccc4ccccc34)cc2C(=O)N([C@H](C)CO)C[C@H]1C | -0.0777% (inactive) |
| Cc1noc(C)c1S(=O)(=O)Nc1cccc2c1O[C@H](CN(C)Cc1ccc3c(c1)OCO3)[C@H](C)CN([C@H](C)CO)C2=O | -8.22% (inactive) |
| CNC[C@@H]1Oc2ccc(NC(=O)Nc3ccc4c(c3)OCO4)cc2CC(=O)N([C@@H](C)CO)C[C@@H]1C | -0.999% (inactive) |
| C[C@@H]1CCCCO[C@@H](CN(C)C(=O)c2ccncc2)[C@@H](C)CN([C@@H](C)CO)C(=O)c2cc(NS(=O)(=O)c3cccs3)ccc2O1 | -2.75% (inactive) |
| Cc1noc(C)c1S(=O)(=O)Nc1cccc2c1O[C@H](CN(C)C)[C@H](C)CN([C@H](C)CO)C2=O | 5.73% (inactive) |
| C[C@H](CO)N1C[C@H](C)[C@H](CN(C)C(=O)CCCN(C)C)OCCCC[C@H](C)Oc2ccc(NC(=O)Nc3cccc4ccccc34)cc2C1=O | 2.28% (inactive) |
| CC(C)NC(=O)Nc1ccc2c(c1)C(=O)N([C@@H](C)CO)C[C@@H](C)[C@@H](CN(C)C)OCCCC[C@H](C)O2 | -4.5% (inactive) |
| C[C@@H]1CN([C@@H](C)CO)C(=O)Cc2cc(NC(=O)Nc3ccc4c(c3)OCO4)ccc2O[C@@H]1CN(C)CC1CC1 | 2.45% (inactive) |
| C[C@H]1CN([C@@H](C)CO)C(=O)CCCn2nncc2CO[C@H]1CN(C)C(=O)Nc1ccccc1F | 0.229% (inactive) |
| C[C@H](CO)N1C[C@H](C)[C@@H](CN(C)C(=O)NC2CCCCC2)Oc2ccc(N(C)C)cc2C1=O | 3.39% (inactive) |
| CNC[C@@H]1Oc2c(N)cccc2C(=O)N([C@H](C)CO)C[C@@H]1C | -1.12% (inactive) |
| Cc1noc(C)c1NC(=O)N(C)C[C@H]1Oc2ccc(NC(=O)Cc3ccccc3)cc2C(=O)N([C@H](C)CO)C[C@H]1C | 4.11% (inactive) |

| SMILES | inhibition |
| --- | --- |
| COc1ccc(S(=O)(=O)N(C)C[C@@H]2Oc3ccc(NS(=O)(=O)c4ccc(Cl)cc4)cc3C(=O)N([C@H](C)CO)C[C@@H]2C)cc1 | 1.93% (inactive) |
| Cc1noc(C)c1S(=O)(=O)Nc1ccc2c(c1)CC(=O)N([C@@H](C)CO)C[C@@H](C)[C@H](CN(C)C(=O)Nc1ccc(F)cc1)O2 | -0.469% (inactive) |
| C[C@@H]1CCCCO[C@H](CN(C)Cc2ccncc2)[C@H](C)CN([C@H](C)CO)C(=O)c2cc(NS(C)(=O)=O)ccc2O1 | 0.0179% (inactive) |
| C[C@@H]1CCCCO[C@@H](CN(C)Cc2ccccc2)[C@@H](C)CN([C@H](C)CO)C(=O)c2cc(N(C)C)ccc2O1 | -4.07% (inactive) |
| C[C@H]1CN([C@@H](C)CO)C(=O)c2cccc(NS(=O)(=O)c3ccc(Cl)cc3)c2O[C@H]1CN(C)Cc1ccncc1 | -0.815% (inactive) |
| C[C@@H]1CCCCO[C@@H](CN(C)C(=O)CCC(F)(F)F)[C@@H](C)CN([C@@H](C)CO)C(=O)c2cc(NS(=O)(=O)c3cccs3)ccc2O1 | 5.99% (inactive) |
| Cc1noc(C)c1NC(=O)N(C)C[C@@H]1Oc2ccc(NC(=O)Cc3ccccc3)cc2C(=O)N([C@@H](C)CO)C[C@H]1C | 6.07% (inactive) |
| C[C@@H]1CCCCO[C@H](CN(C)Cc2ccc3c(c2)OCO3)[C@@H](C)CN([C@H](C)CO)C(=O)c2cc(NC(=O)CCCN(C)C)ccc2O1 | 20.5% (active) |
| C[C@H]1CN([C@@H](C)CO)C(=O)c2cccc(NC(=O)c3ccc(-c4nccs4)cc3)c2O[C@@H]1CN(C)C(=O)Nc1ccccc1 | 0.856% (inactive) |
| C[C@H]1CN([C@@H](C)CO)C(=O)Cc2cc(NS(=O)(=O)c3ccccc3)ccc2O[C@@H]1CN(C)Cc1ccc2c(c1)OCO2 | 0.885% (inactive) |
| C[C@@H]1CN([C@@H](C)CO)C(=O)c2cccc(NC(=O)c3cnccn3)c2O[C@H]1CN(C)C(=O)NC1CCCCC1 | 0.00388% (inactive) |
| C[C@@H]1CCCCO[C@@H](CN(C)Cc2ccncc2)[C@H](C)CN([C@@H](C)CO)C(=O)c2cc(NS(C)(=O)=O)ccc2O1 | -2.5% (inactive) |
| COc1ccc(CN(C)C[C@@H]2Oc3c(NS(=O)(=O)c4cn(C)cn4)cccc3C(=O)N([C@H](C)CO)C[C@@H]2C)cc1 | -1.87% (inactive) |
| C[C@@H]1CN([C@H](C)CO)C(=O)CCCn2cc(nn2)CO[C@H]1CN(C)C(=O)Nc1cccc2ccccc12 | -3.4% (inactive) |
| COc1ccc(CN(C)C[C@H]2Oc3ccc(NC(=O)Nc4ccc(C(F)(F)F)cc4)cc3C(=O)N([C@@H](C)CO)C[C@@H]2C)cc1 | -6.63% (inactive) |
| C[C@@H]1CN([C@@H](C)CO)C(=O)Cc2cc(NC(=O)Nc3ccc4c(c3)OCO4)ccc2O[C@H]1CN(C)C(=O)NC1CCCCC1 | -2.22% (inactive) |
| COc1ccc(CN(C)C[C@@H]2OCCCC[C@H](C)Oc3ccc(NC(=O)Nc4c(C)noc4C)cc3C(=O)N([C@H](C)CO)C[C@@H]2C)cc1 | 0.0847% (inactive) |
| C[C@H]1CN([C@@H](C)CO)C(=O)c2cccc(NS(C)(=O)=O)c2O[C@H]1CN(C)Cc1ccncc1 | 7.75% (inactive) |
| C[C@@H]1CN([C@H](C)CO)C(=O)c2cc(NC(=O)c3ccncc3)ccc2O[C@@H]1CN(C)C | 0.131% (inactive) |
| C[C@@H]1CN([C@H](C)CO)C(=O)c2cc(NS(=O)(=O)c3ccccc3)ccc2O[C@@H](C)CCCCO[C@@H]1CN(C)Cc1ccc2c(c1)OCO2 | -2.27% (inactive) |
| C[C@H](CO)N1C[C@H](C)[C@H](CN(C)CC2CC2)Oc2c(NC(=O)c3ccc(-c4nccs4)cc3)cccc2C1=O | -0.371% (inactive) |
| CNC[C@H]1Oc2ccc(NS(=O)(=O)c3cccs3)cc2CC(=O)N([C@H](C)CO)C[C@H]1C | -0.195% (inactive) |
| C[C@@H]1CN([C@@H](C)CO)C(=O)c2cc(NC(=O)C3CC3)ccc2O[C@@H]1CN(C)C(=O)Nc1ccccc1 | -1.01% (inactive) |

| SMILES | inhibition |
| --- | --- |
| C[C@@H]1CCCCO[C@H](CN(C)C(=O)C2CCCCC2)[C@H](C)CN([C@@H](C)CO)C(=O)c2cc(NC(=O)c3ccncc3)ccc2O1 | 2% (inactive) |
| CC(C)NC(=O)N(C)C[C@@H]1Oc2c(NS(=O)(=O)c3ccccc3)cccc2C(=O)N([C@H](C)CO)C[C@H]1C | 4.93% (inactive) |
| C[C@H](CO)N1C[C@H](C)[C@@H](CN(C)C(=O)NC2CCCCC2)Oc2c(NS(=O)(=O)c3ccccc3)cccc2C1=O | 1.49% (inactive) |
| Cc1noc(C)c1NC(=O)Nc1ccc2c(c1)CC(=O)N([C@H](C)CO)C[C@@H](C)[C@H](CN(C)S(=O)(=O)c1ccccc1)O2 | 0.923% (inactive) |
| COc1ccc(NC(=O)Nc2ccc3c(c2)C(=O)N([C@@H](C)CO)C[C@@H](C)[C@H](CN(C)Cc2ccc(C(=O)O)cc2)O3)cc1 | 0.138% (inactive) |
| C[C@@H]1CN([C@@H](C)CO)C(=O)c2cc(NS(=O)(=O)c3ccccc3)ccc2O[C@@H](C)CCCCO[C@H]1CN(C)Cc1ccncc1 | -2.17% (inactive) |
| Cc1noc(C)c1NC(=O)N(C)C[C@@H]1Oc2c(NC(=O)c3ccc(-c4nccs4)cc3)cccc2C(=O)N([C@@H](C)CO)C[C@@H]1C | -3.18% (inactive) |
| C[C@H](CO)N1C[C@H](C)[C@H](CN(C)C(=O)Nc2ccccc2)Oc2c(NC(=O)c3ccc(-c4nccs4)cc3)cccc2C1=O | -2.67% (inactive) |
| CC(C)NC(=O)N(C)C[C@H]1Oc2ccc(N(C)C)cc2CC(=O)N([C@H](C)CO)C[C@@H]1C | 0.831% (inactive) |
| CC(C)NC(=O)Nc1ccc2c(c1)C(=O)N([C@@H](C)CO)C[C@@H](C)[C@H](CN(C)S(=O)(=O)c1cccs1)OCCCC[C@H](C)O2 | 3.77% (inactive) |
| C[C@H]1CN([C@@H](C)CO)C(=O)c2cc(NC(=O)CCC(F)(F)F)ccc2O[C@H]1CN(C)C(=O)Nc1ccccc1 | 1.36% (inactive) |
| COc1ccc(NC(=O)N(C)C[C@@H]2Oc3ncc(C#Cc4ccccc4)cc3C(=O)N([C@H](C)CO)C[C@@H]2C)cc1 | 2.4% (inactive) |
| COc1ccc(S(=O)(=O)Nc2ccc3c(c2)C(=O)N([C@@H](C)CO)C[C@@H](C)[C@@H](CN(C)S(=O)(=O)c2cccs2)O3)cc1 | -0.91% (inactive) |
| Cc1noc(C)c1S(=O)(=O)Nc1ccc2c(c1)CC(=O)N([C@H](C)CO)C[C@@H](C)[C@@H](CN(C)C(=O)NC(C)C)O2 | -4.94% (inactive) |
| C[C@@H]1CN([C@@H](C)CO)C(=O)CCCn2nncc2CO[C@@H]1CN(C)C | 4.43% (inactive) |
| C[C@H](CO)N1C[C@H](C)[C@H](CN(C)Cc2ccncc2)OCCCC[C@H](C)Oc2ccc(NC(=O)CCCN(C)C)cc2C1=O | 1.3% (inactive) |
| Cc1noc(C)c1NC(=O)Nc1ccc2c(c1)C(=O)N([C@H](C)CO)C[C@H](C)[C@@H](CN(C)C(=O)Nc1c(C)noc1C)OCCCC[C@@H](C)O2 | 0.0737% (inactive) |
| CC(C)NC(=O)N(C)C[C@H]1Oc2ccc(NC(=O)CCC(F)(F)F)cc2C(=O)N([C@H](C)CO)C[C@@H]1C | -4.13% (inactive) |
| Cc1noc(C)c1S(=O)(=O)Nc1cccc2c1O[C@H](CN(C)C(=O)NC1CCCCC1)[C@H](C)CN([C@@H](C)CO)C2=O | -6.51% (inactive) |
| COc1ccc(CN(C)C[C@H]2Oc3ccc(NC(=O)Nc4ccc(C(F)(F)F)cc4)cc3C(=O)N([C@H](C)CO)C[C@H]2C)cc1 | -1.47% (inactive) |
| C[C@H]1CN([C@@H](C)CO)C(=O)c2cccc(NS(=O)(=O)c3ccc(Cl)cc3)c2O[C@H]1CN(C)S(=O)(=O)c1cn(C)cn1 | -0.913% (inactive) |
| COc1ccc(S(=O)(=O)Nc2cccc3c2O[C@H](CN(C)Cc2ccc4c(c2)OCO4)[C@@H](C)CN([C@@H](C)CO)C3=O)cc1 | 1.75% (inactive) |
| C[C@@H]1CN([C@@H](C)CO)C(=O)c2cccc(NC(=O)Nc3ccc(C(F)(F)F)cc3)c2O[C@H]1CN(C)C(=O)Nc1ccc(F)cc1 | 1.42% (inactive) |
